Results: PubChem BioAssay (EPA / NIEHS)
The source made the active and inactive calls. Rule for the calls: active = hit-call score of the fitted dose curve at least 0.9, where 1 is the maximum; inactive = score below 0.9.

Assays:
[1] = read-out: Human Leukocyte Antigen - DR isotype (HLADR), HLA-DRA (gene 3122); test: BSK_BE3C_HLADR: BioMAP Diversity Plus: BE3C Assay for Human Leukocyte Antigen - DR isotype (HLADR) Biomarker Activity (AID 2283032); details: primary human bronchial epithelial cells; actives raise or lower the signal
Summary of the method: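 BioMAP BE3C format: human bronchial epithelium, 24 h compound treatment, ELISA detection of HLA-DR, with bidirectional analysis relative to DMSO.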

[2] = read-out: Vascular cell adhesion molecule 1 (VCAM1), VCAM1 (gene 7412); test: BSK_4H_VCAM1: BioMAP Diversity Plus: 4H Assay for Vascular cell adhesion molecule 1 (VCAM1) Biomarker Activity (AID 2283033); details: primary human endothelial cells (HUVEC); actives raise or lower the signal;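 note: cell-surface VCAM-1 protein measured by ELISA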
Summary of the method: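 In this human endothelial (HUVEC) system, biomarker ELISA was run 24 h after compound addition, and total protein in parallel wells was assessed by SRB at 560 nm; DMSO served as negative control.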

[3] = read-out: Interferon-gamma inducible Protein 10 (IP10), CXCL10 (gene 3627); test: BSK_BE3C_IP10: BioMAP Diversity Plus: BE3C Assay for Interferon-gamma inducible Protein 10 (IP10) Biomarker Activity (AID 2283034); details: primary human bronchial epithelial cells; actives raise or lower the signal
Summary of the method: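 BE3C cells (human bronchial epithelial, primary); 24 h exposure; ELISA for IP-10; DMSO-referenced bidirectional fit.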

[4] = read-out: Plasminogen activator inhibitor-1 (PAI1), SERPINE1 (gene 5054); test: BSK_BE3C_PAI1: BioMAP Diversity Plus: BE3C Assay for Plasminogen activator inhibitor-1 (PAI1) Biomarker Activity (AID 2283037); details: primary human bronchial epithelial cells; actives raise or lower the signal
Summary of the method: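 In this multiplexed primary-cell system, bronchial epithelial cells receive test chemical and are sampled at 24 h. PAI-1 is read by ELISA, with DMSO serving as negative control for bidirectional fitting.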

[5] = read-out: urokinase plasminogen activator (uPA), PLAU (gene 5328); test: BSK_BE3C_uPA: BioMAP Diversity Plus: BE3C Assay for urokinase plasminogen activator (uPA) Biomarker Activity (AID 2283038); details: primary human bronchial epithelial cells; actives raise or lower the signal;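 note: uPA protein level quantified by ELISA in cell cultures; uPA read one day after compound addition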
Summary of the method: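 ELISA read-out of uPA in human lung primary bronchial epithelial cultures, 24 h post-dosing. Gain or loss of signal fitted bidirectionally relative to DMSO baseline; cytotoxicity checked in parallel cultures via SRB total protein stain.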

[6] = read-out: Urokinase-type plasminogen activator receptor (uPAR), PLAUR (gene 5329); test: BSK_BE3C_uPAR: BioMAP Diversity Plus: BE3C Assay for Urokinase-type plasminogen activator receptor (uPAR) Biomarker Activity (AID 2283039); details: primary human bronchial epithelial cells; actives raise or lower the signal;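 note: uPAR protein level measured by ELISA on the cells; cells exposed to compound for one day before measurement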
Summary of the method: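 Chemically treated human bronchial epithelial cells (lung primary) are assayed for uPAR by ELISA after 24 h, with data fitted in both directions using DMSO as negative control.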

[7] = read-out: Interleukin-6 (IL6), IL6 (gene 3569); test: BSK_CASM3C_IL6: BioMAP Diversity Plus: CASM3C Assay for Interleukin-6 (IL6) Biomarker Activity for (AID 2283040); details: primary human coronary artery smooth muscle cells; actives raise or lower the signal
[8] = read-out: Tissue plasminogen activator (tPA), PLAT (gene 5327); test: BSK_BE3C_tPA: BioMAP Diversity Plus: BE3C Assay for Tissue plasminogen activator (tPA) Biomarker Activity (AID 2283041); details: primary human bronchial epithelial cells; actives raise or lower the signal;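 note: tPA level quantified by ELISA one day after compound addition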
Summary of the method: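 Using human lung primary bronchial epithelial cells, tPA was measured by ELISA 24 h after dosing; data fitted relative to DMSO.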

[9] = read-out: Interleukin-8 (IL8), CXCL8 (gene 3576); test: BSK_CASM3C_IL8: BioMAP Diversity Plus: CASM3C Assay for Interleukin-8 (IL8) Biomarker Activity (AID 2283042); details: primary human coronary artery smooth muscle cells; actives raise or lower the signal;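 note: IL-8 protein level quantified by ELISA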
[10] = read-out: Human Leukocyte Antigen - DR isotype (HLADR), HLA-DRA (gene 3122); test: BSK_CASM3C_HLADR: BioMAP Diversity Plus: CASM3C Assay for Human Leukocyte Antigen - DR isotype (HLADR) Biomarker Activity (AID 2283043); details: primary human coronary artery smooth muscle cells; actives raise or lower the signal;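 note: cell-surface HLA-DR protein level quantified by ELISA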
[11] = read-out: Macrophage colony-stimulating factor (MCSF), CSF1 (gene 1435); test: BSK_CASM3C_MCSF: BioMAP Diversity Plus: CASM3C Assay for Macrophage colony-stimulating factor (MCSF) Biomarker Activity (AID 2283044); details: primary human coronary artery smooth muscle cells; actives raise or lower the signal;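 note: M-CSF protein amount quantified by ELISA after 24 h exposure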
[12] = read-out: Low-density lipoprotein receptor (LDLR), LDLR (gene 3949); test: BSK_CASM3C_LDLR: BioMAP Diversity Plus: CASM3C Assay for Low-density lipoprotein receptor (LDLR) Biomarker Activity (AID 2283045); details: primary human coronary artery smooth muscle cells; actives raise or lower the signal;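 note: LDLR protein level on the cell surface quantified by ELISA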
[13] = read-out: Monocyte Chemoattractant Protein-1 (MCP1), CCL2 (gene 6347); test: BSK_CASM3C_MCP1: BioMAP Diversity Plus: CASM3C Assay for Monocyte Chemoattractant Protein-1 (MCP1) Biomarker Activity (AID 2283046); details: primary human coronary artery smooth muscle cells; actives raise or lower the signal;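 note: MCP-1 level quantified by ELISA 24 h after dosing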
[14] = BSK_CASM3C_Proliferation: Cell Proliferation Assessment in the BioMAP Diversity Plus: CASM3C Assay (AID 2283047); details: primary human coronary artery smooth muscle cells;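 note: sulforhodamine B total protein stain as relative cell number at 560 nm; sub-confluent cells exposed 48 h before staining; fitted both ways against DMSO so gain or loss of cell number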
[15] = read-out: Monokine induced gamma interferon (MIG), CXCL9 (gene 4283); test: BSK_CASM3C_MIG: BioMAP Diversity Plus: CASM3C Assay for Monokine induced gamma interferon (MIG) Biomarker Activity (AID 2283048); details: primary human coronary artery smooth muscle cells; actives raise or lower the signal;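 note: MIG protein level measured by ELISA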
[16] = read-out: serum amyloid A (SAA), SAA1 (gene 6288); test: BSK_CASM3C_SAA: BioMAP Diversity Plus: CASM3C Assay for serum amyloid A (SAA) Biomarker Activity (AID 2283049); details: primary human coronary artery smooth muscle cells; actives raise or lower the signal;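 note: SAA protein level quantified by ELISA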
[17] = BSK_CASM3C_SRB: Viability Assessment in the BioMAP Diversity Plus: CASM3C Assay (AID 2283050); details: primary human coronary artery smooth muscle cells;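 note: total protein by SRB staining as cytotoxicity measure in parallel cultures; cells exposed to compound for 24 h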
[18] = read-out: Thrombomodulin, THBD (gene 7056); test: BSK_CASM3C_Thrombomodulin: BioMAP Diversity Plus: CASM3C Assay for Thrombomodulin Biomarker Activity (AID 2283051); details: primary human coronary artery smooth muscle cells; actives raise or lower the signal;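 note: thrombomodulin protein level measured by ELISA 24 h after dosing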
[19] = read-out: Transforming growth factor beta 1 (TGFb1), TGFB1 (gene 7040); test: BSK_BE3C_TGFb1: BioMAP Diversity Plus: BE3C Assay for Transforming growth factor beta 1 (TGFb1) Biomarker Activity (AID 2283036;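 note: TGF-b1 protein level measured by ELISA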); details: primary human bronchial epithelial cells; actives raise or lower the signal
Summary of the method: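 TGF-b1 measured via ELISA, 24 h after chemical dosing of human bronchial epithelial cells (BE3C). Overt cytotoxicity assessed in parallel by SRB (0.1%, TCA-fixed, 560 nm); analysis bidirectional relative to DMSO.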

[20] = read-out: Monokine induced gamma interferon (MIG), CXCL9 (gene 4283); test: BSK_BE3C_MIG: BioMAP Diversity Plus: BE3C Assay for Monokine induced gamma interferon (MIG) Biomarker Activity (AID 2283035); details: primary human bronchial epithelial cells; actives raise or lower the signal;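 note: MIG protein measured by ELISA in BE3C cultures after 24 h of dosing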
Summary of the method: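 Dose cells (human primary bronchial epithelial), incubate 24 h, quantify MIG by ELISA, then fit concentration–response in both directions relative to DMSO control.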

Measured: outcome

CN(C)[C@@H]1C(=O)C(C(N)=O)=C(O)[C@@]2(O)C(=O)C3=C(O)c4c(O)cccc4[C@@](C)(O)[C@H]3C[C@@H]12
not listed: [19] | [20]
inactive: all other assays above

c1ccc(N=Nc2ccccc2)cc1
not listed: [20]
inactive: all other assays above

COP(=S)(OC)SCN1C(=O)c2ccccc2C1=O
not listed: [4] | [19] | [20]
inactive: all other assays above

C1=Cc2cccc3cccc1c23
inactive: all assays above

Cc1ccc([N+](=O)[O-])cc1
not listed: [19] | [20]
inactive: all other assays above

[O-][Cl+]O
not listed: [19] | [20]
inactive: all other assays above

c1ccc2c(c1)oc1ccccc12
not listed: [20]
inactive: all other assays above
